Assay results published in paper PMC7862700, “An all-to-all approach to the identification of sequence-specific readers for epigenetic DNA modifications on cytosine”.

Key:
Test in all cases: DAPPL (digital affinity profiling via proximity ligation, sequencing); 10 mM Tris-HCl pH 7.5, 50 mM NaCl, 1 mM DTT, 4% glycerol, room temperature, 30 min; GST-TFs on glutathione beads, 16-mer random dsDNA library, 0.1% formaldehyde crosslink after washing; high values mean tight binding
[1] = target: T1, FEV (Homo sapiens, UniProt Q99581 1-238); settings: protein: recombinant; tags: N-terminal GST; dsDNA, one strand shown
T1 sequence: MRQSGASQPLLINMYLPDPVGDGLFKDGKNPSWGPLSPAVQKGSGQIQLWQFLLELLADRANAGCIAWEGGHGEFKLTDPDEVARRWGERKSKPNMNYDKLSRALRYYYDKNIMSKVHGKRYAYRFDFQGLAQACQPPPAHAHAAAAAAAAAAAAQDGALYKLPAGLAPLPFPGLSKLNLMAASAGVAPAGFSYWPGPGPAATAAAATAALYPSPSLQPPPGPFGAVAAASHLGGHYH
In short: (§1)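 Yeast served to express human transcription factors as GST fusions, which were then captured on glutathione beads and labelled with DNA barcodes. Pooled with a tag-only sample, they were incubated with 200 nmole of a 16-mer random double-stranded DNA library for 30 min at room temperature in Tris/NaCl/DTT/glycerol buffer, washed, crosslinked with 0.1% formaldehyde, ligated by proximity, amplified by PCR and sequenced. Dividing each hexamer's read frequency for a factor by its frequency for the tag-only sample gives the binding signal.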

[2] = target: ETV5 (Homo sapiens, UniProt P41161 1-510); settings: protein: recombinant; tags: N-terminal GST; dsDNA, one strand shown
Chain of ETV5 (P41161 whole entry): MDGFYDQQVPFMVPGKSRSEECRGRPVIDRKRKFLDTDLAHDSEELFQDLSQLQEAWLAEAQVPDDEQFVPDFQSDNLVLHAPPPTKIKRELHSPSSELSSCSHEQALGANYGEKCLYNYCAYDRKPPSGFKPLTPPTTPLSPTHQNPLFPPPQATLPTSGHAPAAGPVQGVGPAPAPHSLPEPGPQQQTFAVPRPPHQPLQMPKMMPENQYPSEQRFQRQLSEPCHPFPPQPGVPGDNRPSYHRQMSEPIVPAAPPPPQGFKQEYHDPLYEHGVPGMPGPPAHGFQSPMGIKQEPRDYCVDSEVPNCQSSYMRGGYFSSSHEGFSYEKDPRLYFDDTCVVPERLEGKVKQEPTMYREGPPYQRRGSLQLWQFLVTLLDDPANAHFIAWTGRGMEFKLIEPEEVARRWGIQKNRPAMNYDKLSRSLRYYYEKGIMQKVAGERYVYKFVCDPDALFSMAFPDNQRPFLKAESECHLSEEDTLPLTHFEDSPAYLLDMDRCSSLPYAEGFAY
In short: as §1

[3] = target: HSF1 (Homo sapiens, UniProt Q00613 1-529); settings: protein: recombinant; tags: N-terminal GST; chain copies: 3; dsDNA, one strand shown
Chain of HSF1 (Q00613 whole entry): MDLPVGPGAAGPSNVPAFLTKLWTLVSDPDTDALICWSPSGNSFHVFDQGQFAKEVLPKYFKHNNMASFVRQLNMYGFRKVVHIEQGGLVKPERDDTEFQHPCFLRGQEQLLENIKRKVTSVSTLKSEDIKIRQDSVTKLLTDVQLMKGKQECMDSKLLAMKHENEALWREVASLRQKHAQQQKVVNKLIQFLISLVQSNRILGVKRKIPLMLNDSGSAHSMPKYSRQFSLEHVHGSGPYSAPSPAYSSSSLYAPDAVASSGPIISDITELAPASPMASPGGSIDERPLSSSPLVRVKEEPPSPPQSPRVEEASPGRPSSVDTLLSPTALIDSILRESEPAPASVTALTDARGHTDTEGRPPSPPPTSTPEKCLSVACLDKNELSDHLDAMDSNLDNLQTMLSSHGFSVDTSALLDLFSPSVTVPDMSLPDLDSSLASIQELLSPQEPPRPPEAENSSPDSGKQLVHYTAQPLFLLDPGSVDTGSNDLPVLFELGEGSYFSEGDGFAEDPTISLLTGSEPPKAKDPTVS
In short: as §1

[4] = target: T2, SPIC (Homo sapiens, UniProt Q8N5J4 1-248); settings: protein: recombinant; tags: N-terminal GST; dsDNA, one strand shown
T2 sequence: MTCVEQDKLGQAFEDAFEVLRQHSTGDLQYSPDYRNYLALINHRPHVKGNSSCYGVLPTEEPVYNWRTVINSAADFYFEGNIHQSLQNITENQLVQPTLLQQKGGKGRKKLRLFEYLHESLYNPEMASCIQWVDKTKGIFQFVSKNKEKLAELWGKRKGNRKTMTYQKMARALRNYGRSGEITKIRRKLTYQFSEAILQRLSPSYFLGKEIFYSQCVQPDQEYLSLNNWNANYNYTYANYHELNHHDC
In short: as §1

[5] = target: ELF4 (Homo sapiens, UniProt Q99607 1-663); settings: protein: recombinant; tags: N-terminal GST; dsDNA, one strand shown
Chain of ELF4 (Q99607 whole entry): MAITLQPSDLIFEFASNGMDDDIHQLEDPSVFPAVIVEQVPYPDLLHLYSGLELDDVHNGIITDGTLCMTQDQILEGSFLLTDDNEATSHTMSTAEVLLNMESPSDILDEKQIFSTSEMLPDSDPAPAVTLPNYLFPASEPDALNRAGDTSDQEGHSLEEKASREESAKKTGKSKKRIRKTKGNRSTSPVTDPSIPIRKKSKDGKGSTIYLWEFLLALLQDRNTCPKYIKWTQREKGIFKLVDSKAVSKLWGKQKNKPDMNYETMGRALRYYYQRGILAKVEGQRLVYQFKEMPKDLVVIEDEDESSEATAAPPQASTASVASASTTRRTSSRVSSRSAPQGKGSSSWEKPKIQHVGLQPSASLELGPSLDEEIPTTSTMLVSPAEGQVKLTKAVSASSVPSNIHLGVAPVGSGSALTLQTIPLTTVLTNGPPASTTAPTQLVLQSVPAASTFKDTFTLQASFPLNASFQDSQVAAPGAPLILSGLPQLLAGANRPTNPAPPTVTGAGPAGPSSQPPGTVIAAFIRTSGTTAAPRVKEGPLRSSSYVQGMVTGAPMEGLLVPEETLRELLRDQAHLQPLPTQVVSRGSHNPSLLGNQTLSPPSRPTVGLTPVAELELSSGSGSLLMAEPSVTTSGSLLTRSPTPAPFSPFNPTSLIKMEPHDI
In short: as §1

[6] = target: T3, ELK4 (Homo sapiens, UniProt P28324-2 1-405); settings: protein: recombinant; tags: N-terminal GST; dsDNA, one strand shown
T3 sequence: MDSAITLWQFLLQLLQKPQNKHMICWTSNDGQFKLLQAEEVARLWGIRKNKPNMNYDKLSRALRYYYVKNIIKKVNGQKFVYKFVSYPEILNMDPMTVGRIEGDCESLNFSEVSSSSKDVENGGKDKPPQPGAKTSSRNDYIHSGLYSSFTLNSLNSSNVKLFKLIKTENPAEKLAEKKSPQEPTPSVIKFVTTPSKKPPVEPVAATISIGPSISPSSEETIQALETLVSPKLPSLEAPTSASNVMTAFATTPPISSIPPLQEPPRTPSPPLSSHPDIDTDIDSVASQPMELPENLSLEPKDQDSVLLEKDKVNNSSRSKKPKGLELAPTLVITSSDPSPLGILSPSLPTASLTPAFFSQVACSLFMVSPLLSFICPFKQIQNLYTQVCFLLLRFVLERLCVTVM
In short: as §1

[7] = target: T4, ETV2 (Homo sapiens, UniProt O00321 1-342); settings: protein: recombinant; tags: N-terminal GST; dsDNA, one strand shown
T4 sequence: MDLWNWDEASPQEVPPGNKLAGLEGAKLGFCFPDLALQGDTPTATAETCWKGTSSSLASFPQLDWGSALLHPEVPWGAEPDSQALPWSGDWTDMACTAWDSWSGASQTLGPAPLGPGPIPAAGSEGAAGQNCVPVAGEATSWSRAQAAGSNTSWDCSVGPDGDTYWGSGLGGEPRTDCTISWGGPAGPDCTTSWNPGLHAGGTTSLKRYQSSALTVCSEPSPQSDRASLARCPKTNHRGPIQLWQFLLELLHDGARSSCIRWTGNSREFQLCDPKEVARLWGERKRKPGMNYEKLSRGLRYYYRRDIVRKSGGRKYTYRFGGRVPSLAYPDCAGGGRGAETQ
In short: as §1

[8] = target: T5, ELF3 (Homo sapiens, UniProt P78545 1-371); settings: protein: recombinant; tags: N-terminal GST; dsDNA, one strand shown
T5 sequence: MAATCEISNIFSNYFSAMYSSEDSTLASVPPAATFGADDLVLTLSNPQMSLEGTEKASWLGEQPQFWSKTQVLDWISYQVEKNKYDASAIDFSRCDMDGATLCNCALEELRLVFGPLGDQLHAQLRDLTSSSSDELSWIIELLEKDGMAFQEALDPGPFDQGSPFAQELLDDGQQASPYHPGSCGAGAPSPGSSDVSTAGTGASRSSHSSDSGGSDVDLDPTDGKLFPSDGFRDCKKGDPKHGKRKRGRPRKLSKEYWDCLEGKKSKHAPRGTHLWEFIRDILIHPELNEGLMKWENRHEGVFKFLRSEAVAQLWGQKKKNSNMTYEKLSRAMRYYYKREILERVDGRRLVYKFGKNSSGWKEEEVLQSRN
In short: as §1

[9] = target: ETV1 (Homo sapiens, UniProt P50549 1-477); settings: protein: recombinant; tags: N-terminal GST; dsDNA, one strand shown
Chain of ETV1 (P50549 whole entry): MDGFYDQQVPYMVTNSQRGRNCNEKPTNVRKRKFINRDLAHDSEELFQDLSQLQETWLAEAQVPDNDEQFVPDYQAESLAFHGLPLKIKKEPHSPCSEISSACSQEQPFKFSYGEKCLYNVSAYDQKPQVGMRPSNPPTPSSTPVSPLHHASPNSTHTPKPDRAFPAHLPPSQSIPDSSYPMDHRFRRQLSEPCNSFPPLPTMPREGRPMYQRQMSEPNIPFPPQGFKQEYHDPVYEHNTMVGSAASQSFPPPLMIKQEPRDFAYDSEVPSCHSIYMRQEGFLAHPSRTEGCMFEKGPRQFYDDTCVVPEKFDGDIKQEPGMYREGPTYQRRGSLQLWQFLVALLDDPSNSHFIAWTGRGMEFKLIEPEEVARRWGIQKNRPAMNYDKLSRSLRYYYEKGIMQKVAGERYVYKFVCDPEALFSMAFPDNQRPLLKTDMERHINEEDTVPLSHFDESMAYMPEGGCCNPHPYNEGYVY
In short: as §1

[10] = target: T6, ERF (Homo sapiens, UniProt P50548 1-548); settings: protein: recombinant; tags: N-terminal GST; dsDNA, one strand shown
T6 sequence: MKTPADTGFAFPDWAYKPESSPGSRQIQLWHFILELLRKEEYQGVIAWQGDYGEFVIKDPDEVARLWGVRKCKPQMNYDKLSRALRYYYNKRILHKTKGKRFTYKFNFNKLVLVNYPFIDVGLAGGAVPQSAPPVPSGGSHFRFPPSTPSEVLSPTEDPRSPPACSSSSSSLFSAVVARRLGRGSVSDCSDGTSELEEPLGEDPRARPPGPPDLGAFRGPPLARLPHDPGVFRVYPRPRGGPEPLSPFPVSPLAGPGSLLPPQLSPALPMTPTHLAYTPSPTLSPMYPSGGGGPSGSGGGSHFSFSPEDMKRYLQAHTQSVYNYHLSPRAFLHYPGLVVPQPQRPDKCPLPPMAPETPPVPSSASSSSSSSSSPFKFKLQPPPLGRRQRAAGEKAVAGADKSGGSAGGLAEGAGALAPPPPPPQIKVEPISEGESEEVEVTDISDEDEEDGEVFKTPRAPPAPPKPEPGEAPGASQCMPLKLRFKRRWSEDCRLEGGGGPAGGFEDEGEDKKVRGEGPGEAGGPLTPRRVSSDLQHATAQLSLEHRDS
In short: as §1

[11] = target: T7, ETV3L (Homo sapiens, UniProt Q6ZN32 1-361); settings: protein: recombinant; tags: N-terminal GST; dsDNA, one strand shown
T7 sequence: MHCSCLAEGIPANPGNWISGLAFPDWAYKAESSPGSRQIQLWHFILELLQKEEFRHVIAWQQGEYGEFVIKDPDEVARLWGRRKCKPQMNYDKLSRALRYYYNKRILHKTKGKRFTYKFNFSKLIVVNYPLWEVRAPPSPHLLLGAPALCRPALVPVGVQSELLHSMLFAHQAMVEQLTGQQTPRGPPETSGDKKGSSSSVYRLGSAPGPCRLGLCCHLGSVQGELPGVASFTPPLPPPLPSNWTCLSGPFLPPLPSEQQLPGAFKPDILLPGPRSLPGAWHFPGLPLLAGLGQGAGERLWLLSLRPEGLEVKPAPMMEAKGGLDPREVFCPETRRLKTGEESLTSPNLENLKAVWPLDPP
In short: as §1

[12] = target: T8, ETS2 (Homo sapiens, UniProt P15036 1-469); settings: protein: recombinant; tags: N-terminal GST; dsDNA, one strand shown
T8 sequence: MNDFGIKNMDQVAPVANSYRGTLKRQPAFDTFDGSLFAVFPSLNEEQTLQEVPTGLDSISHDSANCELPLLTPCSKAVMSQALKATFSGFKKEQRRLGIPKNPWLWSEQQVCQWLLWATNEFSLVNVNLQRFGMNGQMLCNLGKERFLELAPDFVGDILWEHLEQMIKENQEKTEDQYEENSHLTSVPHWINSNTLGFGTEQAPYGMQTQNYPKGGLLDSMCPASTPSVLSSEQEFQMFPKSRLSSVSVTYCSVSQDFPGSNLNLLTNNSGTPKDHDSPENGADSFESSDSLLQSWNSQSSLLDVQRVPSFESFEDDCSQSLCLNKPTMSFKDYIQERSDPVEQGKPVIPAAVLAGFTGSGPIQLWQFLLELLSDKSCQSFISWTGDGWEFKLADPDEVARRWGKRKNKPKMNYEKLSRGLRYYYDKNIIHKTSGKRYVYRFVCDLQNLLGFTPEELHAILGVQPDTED
In short: as §1

[13] = target: T9, SPDEF (Homo sapiens, UniProt O95238 1-335); settings: protein: recombinant; tags: N-terminal GST; dsDNA, one strand shown
T9 sequence: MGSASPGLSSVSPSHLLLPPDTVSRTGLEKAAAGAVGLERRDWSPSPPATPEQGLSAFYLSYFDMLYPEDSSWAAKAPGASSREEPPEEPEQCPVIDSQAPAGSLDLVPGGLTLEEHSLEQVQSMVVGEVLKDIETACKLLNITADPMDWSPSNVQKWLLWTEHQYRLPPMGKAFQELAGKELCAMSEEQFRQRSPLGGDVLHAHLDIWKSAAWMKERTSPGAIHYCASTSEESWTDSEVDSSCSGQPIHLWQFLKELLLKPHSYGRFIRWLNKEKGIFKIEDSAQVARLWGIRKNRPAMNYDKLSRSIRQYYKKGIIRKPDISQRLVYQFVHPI
In short: as §1

[14] = target: T10, ETV7 (Homo sapiens, UniProt Q9Y603 1-341); settings: protein: recombinant; tags: N-terminal GST; dsDNA, one strand shown
T10 sequence: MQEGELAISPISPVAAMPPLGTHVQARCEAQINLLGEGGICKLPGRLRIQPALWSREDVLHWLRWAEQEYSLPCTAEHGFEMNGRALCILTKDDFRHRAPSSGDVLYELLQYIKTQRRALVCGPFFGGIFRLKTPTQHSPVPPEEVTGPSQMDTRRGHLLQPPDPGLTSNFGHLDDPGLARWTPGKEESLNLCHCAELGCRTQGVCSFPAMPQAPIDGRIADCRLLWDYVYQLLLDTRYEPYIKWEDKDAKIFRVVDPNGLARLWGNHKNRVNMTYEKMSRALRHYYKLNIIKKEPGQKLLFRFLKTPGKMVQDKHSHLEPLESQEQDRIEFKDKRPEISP
In short: as §1

[15] = target: T11, ELF5 (Homo sapiens, UniProt Q9UKW6-2 1-255); settings: protein: recombinant; tags: N-terminal GST; dsDNA, one strand shown
T11 sequence: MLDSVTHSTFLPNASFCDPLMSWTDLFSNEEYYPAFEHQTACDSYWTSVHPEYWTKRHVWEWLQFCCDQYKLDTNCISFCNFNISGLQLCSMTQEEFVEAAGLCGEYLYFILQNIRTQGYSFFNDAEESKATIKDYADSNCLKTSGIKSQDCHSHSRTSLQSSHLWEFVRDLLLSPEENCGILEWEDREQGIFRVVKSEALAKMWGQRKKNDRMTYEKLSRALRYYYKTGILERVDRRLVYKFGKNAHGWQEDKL
In short: as §1

[16] = target: T12, ETV3 (Homo sapiens, UniProt P41162-2 1-143); settings: protein: recombinant; tags: N-terminal GST; dsDNA, one strand shown
T12 sequence: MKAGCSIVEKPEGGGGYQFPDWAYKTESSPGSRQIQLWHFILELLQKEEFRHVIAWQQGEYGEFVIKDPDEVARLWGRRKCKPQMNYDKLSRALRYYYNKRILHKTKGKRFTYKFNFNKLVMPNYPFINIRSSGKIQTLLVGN
In short: as §1

[17] = target: ETV6 (Homo sapiens, UniProt P41212 1-452); settings: protein: recombinant; tags: N-terminal GST; dsDNA, one strand shown
Chain of ETV6 (P41212 whole entry): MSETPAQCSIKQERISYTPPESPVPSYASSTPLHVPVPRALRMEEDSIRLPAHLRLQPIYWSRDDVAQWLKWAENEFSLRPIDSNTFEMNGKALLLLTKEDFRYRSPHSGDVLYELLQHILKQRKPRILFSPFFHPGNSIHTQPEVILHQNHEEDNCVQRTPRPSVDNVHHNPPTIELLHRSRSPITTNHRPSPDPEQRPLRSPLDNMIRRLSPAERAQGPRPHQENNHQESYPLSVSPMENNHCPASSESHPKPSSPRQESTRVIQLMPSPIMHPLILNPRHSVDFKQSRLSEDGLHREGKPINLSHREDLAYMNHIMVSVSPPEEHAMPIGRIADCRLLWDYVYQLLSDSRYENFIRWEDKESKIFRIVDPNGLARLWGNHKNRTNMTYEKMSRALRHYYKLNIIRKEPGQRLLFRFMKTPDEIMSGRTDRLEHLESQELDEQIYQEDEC
In short: as §1

| Sequence | binding signal [1] | binding signal [2] | binding signal [3] | binding signal [4] | binding signal [5] | binding signal [6] | binding signal [7] | binding signal [8] | binding signal [9] | binding signal [10] | binding signal [11] | binding signal [12] | binding signal [13] | binding signal [14] | binding signal [15] | binding signal [16] | binding signal [17] |
| --- | --- | --- | --- | --- | --- | --- | --- | --- | --- | --- | --- | --- | --- | --- | --- | --- | --- |
| CCGACG | 1.22 fold enrichment (6-mer frequency, TF over GST control) | 1.16 fold enrichment (6-mer frequency, TF over GST control) | 1.02 fold enrichment (6-mer frequency, TF over GST control) | 1.57 fold enrichment (6-mer frequency, TF over GST control) | 1.29 fold enrichment (6-mer frequency, TF over GST control) | 1.22 fold enrichment (6-mer frequency, TF over GST control) | 1.31 fold enrichment (6-mer frequency, TF over GST control) | 1.14 fold enrichment (6-mer frequency, TF over GST control) | 1.2 fold enrichment (6-mer frequency, TF over GST control) | 1.32 fold enrichment (6-mer frequency, TF over GST control) | 1.23 fold enrichment (6-mer frequency, TF over GST control) | 1.33 fold enrichment (6-mer frequency, TF over GST control) | 1.19 fold enrichment (6-mer frequency, TF over GST control) | 1.34 fold enrichment (6-mer frequency, TF over GST control) | 1.28 fold enrichment (6-mer frequency, TF over GST control) | 1.16 fold enrichment (6-mer frequency, TF over GST control) | 1.31 fold enrichment (6-mer frequency, TF over GST control) |
| GAAGTA | 2.05 fold enrichment (6-mer frequency, TF over GST control) | 2.16 fold enrichment (6-mer frequency, TF over GST control) | 1.02 fold enrichment (6-mer frequency, TF over GST control) | 2.19 fold enrichment (6-mer frequency, TF over GST control) | 1.74 fold enrichment (6-mer frequency, TF over GST control) | 1.71 fold enrichment (6-mer frequency, TF over GST control) | 1.89 fold enrichment (6-mer frequency, TF over GST control) | 2.08 fold enrichment (6-mer frequency, TF over GST control) | 2.11 fold enrichment (6-mer frequency, TF over GST control) | 1.79 fold enrichment (6-mer frequency, TF over GST control) | 1.79 fold enrichment (6-mer frequency, TF over GST control) | 2.08 fold enrichment (6-mer frequency, TF over GST control) | 2.1 fold enrichment (6-mer frequency, TF over GST control) | 2.08 fold enrichment (6-mer frequency, TF over GST control) | 2.34 fold enrichment (6-mer frequency, TF over GST control) | 2.11 fold enrichment (6-mer frequency, TF over GST control) | 2.52 fold enrichment (6-mer frequency, TF over GST control) |
